Test [1] in a line: Her2 expression decrease, cell viability multiplex – SKBR3 breast tumor cells, AlphaScreen, ATP viability, primary screen (AID 461;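 active = Her2 level under about 52% in both replicate screens, with viability over 70% of control, limit read from the data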;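 for Her2 level: lower value means less Her2 protein in the cells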;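 for viability: percent of carrier control wells set as 100% viability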). The note with it: SKBR3 Her2 protein level, 18-24 h, measured here: SKBR3 viability, ATP luminescence, at 10 µM. In general terms: Bead proximity is the source of the signal in Alpha formats.
In test [2] the target is Receptor tyrosine-protein kinase erbB-2 (Homo sapiens) (UniProt P04626). Described as above. Particulars: 18-24 h, at 10 µM, stronger effect = lower value.
Receptor tyrosine-protein kinase erbB-2 (Homo sapiens), sequence (P04626 whole entry, looked up): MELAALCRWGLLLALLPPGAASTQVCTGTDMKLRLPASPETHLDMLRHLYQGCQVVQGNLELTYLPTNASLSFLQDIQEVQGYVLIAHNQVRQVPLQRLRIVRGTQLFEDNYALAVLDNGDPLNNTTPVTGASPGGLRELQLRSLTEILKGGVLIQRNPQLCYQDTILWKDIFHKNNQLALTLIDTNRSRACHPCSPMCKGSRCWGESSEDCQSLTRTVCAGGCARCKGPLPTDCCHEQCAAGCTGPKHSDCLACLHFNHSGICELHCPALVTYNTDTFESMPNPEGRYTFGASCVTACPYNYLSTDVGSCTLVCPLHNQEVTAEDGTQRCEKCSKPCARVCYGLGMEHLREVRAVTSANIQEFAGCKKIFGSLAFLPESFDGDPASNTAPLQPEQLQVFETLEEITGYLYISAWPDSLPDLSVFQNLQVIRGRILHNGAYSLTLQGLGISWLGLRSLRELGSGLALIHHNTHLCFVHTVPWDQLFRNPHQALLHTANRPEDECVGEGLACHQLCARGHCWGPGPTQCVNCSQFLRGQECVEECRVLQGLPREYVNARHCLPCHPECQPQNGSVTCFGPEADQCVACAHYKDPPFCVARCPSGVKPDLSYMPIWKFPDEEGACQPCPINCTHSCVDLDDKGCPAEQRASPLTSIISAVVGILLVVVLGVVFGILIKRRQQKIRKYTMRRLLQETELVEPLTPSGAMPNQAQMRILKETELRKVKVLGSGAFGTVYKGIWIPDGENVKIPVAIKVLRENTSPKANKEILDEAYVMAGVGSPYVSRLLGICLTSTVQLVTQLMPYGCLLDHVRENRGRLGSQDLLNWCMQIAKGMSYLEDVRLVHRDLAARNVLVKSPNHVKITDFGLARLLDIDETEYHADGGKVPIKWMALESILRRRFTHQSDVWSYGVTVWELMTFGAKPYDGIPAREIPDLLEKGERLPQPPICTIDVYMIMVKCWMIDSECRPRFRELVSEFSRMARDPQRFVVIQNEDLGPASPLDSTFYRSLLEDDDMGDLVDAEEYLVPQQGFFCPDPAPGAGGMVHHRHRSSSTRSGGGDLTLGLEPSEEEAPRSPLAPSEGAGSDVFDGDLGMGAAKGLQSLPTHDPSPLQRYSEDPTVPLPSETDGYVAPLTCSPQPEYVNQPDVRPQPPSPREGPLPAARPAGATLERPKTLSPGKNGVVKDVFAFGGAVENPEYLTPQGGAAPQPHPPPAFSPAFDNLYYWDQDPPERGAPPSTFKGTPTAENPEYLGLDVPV
A short description of test [3]: reduced viability of SK-BR-3 breast cancer cells – cell-based, 24 h, human, pilot screen (AID 572).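 Note: compound exposure lasted between 18 and 24 h rather than exactly 24 h; 100% = carrier-treated control wells.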 The note with it: SK-BR-3 viability, CellTiter-Glo luminescence, at 10 µM, stronger effect = lower value. A general note: In ATP-based viability assays light output follows the ATP content of the culture.
The nature of test [4]: HUVEC growth inhibition – cell-based, human, primary screen (AID 575;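 active = viability at or below 30% in both replicate assays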;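 note: 100% = median of untreated cell wells with 0.1% DMSO on each plate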). The note with it: HUVEC proliferation, CellTiter-Glo luminescence, 72 h; at 10 µM; stronger effect = lower value.
Test [5] can be described thus: H69AR cell proliferation blockers – human, duplicate replicates, primary screen (AID 580;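 active = viability at or under a set limit in both replicates, limit being median viability minus 3 SD, cut at about 48% in these data, passing the limit was not always enough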;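 note: 100% = mean luminescence of untreated wells and 0% = no signal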). The note with it: H69AR lung tumor cells viability, ATP luminescence, 72 h; at 10 µM; stronger effect = lower value.
Test [6] is described as follows: MRP1 drug-resistance reversers in H69AR cells – cell-based, doxorubicin co-treatment, pilot screen (AID 601;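 active = viability loss from added drug above about 55%, and viability with drug at most 40%, in both replicates, limit read from the data, passing the limit was not always enough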). The note with it: CellTiter-Glo, 72 h, at 10 µM; for differential viability (reversal): stronger effect = higher value.
A short description of test [7]: yeast transport mutant growth inhibition pilot in 384-well plates, post-Golgi transport modulator project (AID 636; in the data active = inhibition above about 31%). Particulars: absorbance 615 nm, about 18 h, stronger effect = higher value.
A short description of test [8]: growth suppression of yeast trafficking mutant, preliminary HTS, modulators of trafficking downstream of Golgi apparatus project, 1536-format plate, OD 615 nm (AID 637; in the data active = inhibition above about 30%). Particulars: yeast transport mutant growth, absorbance 615 nm, 18 h; stronger effect = higher value.
Test [9] is described as follows: S. cerevisiae growth inhibition in permissive medium (OD615), pilot counter-assay for S. cerevisiae lifespan shortening project, permissive growth control (AID 705;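 active = growth inhibition above 25% in both replicates, a cutoff set 3 SD above the mean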). The note with it: OD615, 24 h, at 10 µM, stronger effect = higher value.
Test [10] in a line: S. cerevisiae growth inhibition in restrictive medium, OD615, pilot screen, restrictive growth control, yeast lifespan reduction project (AID 706;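 active = growth inhibition above a set limit, 3 SD over mean compound inhibition, in both replicates, cut at about 43% in these data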;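 note: modified DeaD lifespan yeast strain shifted to restrictive glucose medium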). Particulars: OD615, 48 h, at 10 µM, stronger effect = higher value.
A short description of test [11]: doxorubicin toxicity protection in MRP-1 cells – H69AR cells, CellTiter-Glo, duplicate, MRP-1 activator project, pilot screen (AID 807;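 active = viability increase at or above a cutoff of the median across tested compounds plus 3 SD, cut at about 8.5% in these data, passing the limit was not always enough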;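 note: compound pretreatment 18-22 h then 72 h combined with doxorubicin; 0% = doxorubicin alone and 100% = vehicle without doxorubicin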). Particulars: H69AR viability with doxorubicin, CellTiter-Glo luminescence; at 10 µM; stronger effect = higher value.
A short description of test [12]: viability of HCT116 without oncogenic beta-catenin – human colon tumor cells, pilot screen (AID 823;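 active = cell viability at or below a set limit in both duplicate runs, the limit being the all-compound median minus 4 SD, cut at about 23% in these data, passing the limit was not always enough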;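 note: 0% = wells killed by 20 µM Hyamine and 100% = untreated DMSO cell wells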). Particulars: HCT116 beta-catenin knockout viability, CellTiter-Glo, 60 h; at 10 µM; stronger effect = lower value.
The nature of test [13]: viability of PTEN-null HCT116 cells – cell-based, HCT116 clonal line, CellTiter-Glo, pilot screen (AID 824;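 active = viability at or below 27.92% in each of two runs, the all-compound median minus 4 SD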;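 note: 0% = 20 µM Hyamine control and 100% = vehicle cell control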). Particulars: HCT116 PTEN-deleted viability, 60 h, at 10 µM, stronger effect = lower value.
Test [14] in a line: RAM pathway blockade in budding yeast – dse1pr::URA3 reporter, 5-FOA selection, pilot screen (AID 869;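 active = inhibition over a set limit, the all-compound mean plus 3 SD, in both replicate runs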;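 note: 0% = DMSO wells with no growth and 100% = 10 µM 1-NA-PP1 with full growth; RAM network block rescues cells from 5-FOA so hits raise OD615 growth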). Particulars: S. cerevisiae dse1pr::URA3 5-FOA growth, OD615, 2 d; at 10 µM; stronger effect = higher value; strain carries analog-sensitive mutant Cbk1 kinase.
The nature of test [15]: RAM signaling pathway blockade in yeast – S. cerevisiae, Pdr1DBD-CYC8 efflux-inhibited sensitized strain, primary screen (AID 1298;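 active = RAM network inhibition above 8.4% in each of two replicates, 3 SD over the compound average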;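 note: 0% = DMSO untreated cells without growth and 100% = 10 µM 1-NA-PP1 full growth; higher means more yeast growth rescued from 5-FOA killing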). The note with it: S. cerevisiae cbk1-as DSE1-URA3 strain, 5-FOA growth OD615, 2 d; at 50 µM; stronger effect = higher value.
[16] abbreviates: H69AR cells + 2 uM doxorubicin, measured here: viability with 2 uM doxorubicin, stronger effect = lower value.
The mark [17] stands for this setting: H69AR cells, compound alone cytotoxicity.

These results are taken from PubChem BioAssay.

Results filed as inconclusive are left out. The source made the active and inactive calls.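 Rule for the calls, unless noted: active = viability at or below 10% of carrier control in both of two separate runs; inconclusive = viability at or below 10% in only one of the two runs; inactive = the rest.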

One may read the viability as a read-out of living cells in per cent, often relative to untreated cells. Broadly, the inhibition is the drop in the measured response relative to a control, in per cent. As to `COc1ccc(C(NC(=O)c2ccco2)c2ccc(OC)c(OC)c2)cc1` (stereo not given), the viability in test [1] is 93%; in test [3], 93% (inactive); in [4] it was 89.2% (inactive); in test [5], 96.2% (inactive); in [6] (setting [16]) it was 81.1%; in test [6] (setting [17]) it was 96.2%. Further, the results for the viability in [12] and in test [13] were 98.2% (inactive) and 96.4% (inactive), respectively. Also, in [2], the Her2 level was 84% (inactive). Besides, the differential viability (reversal) in test [6] (H69AR cells + 2 uM doxorubicin) is 15.1% (inactive). Besides, the inhibition in test [7] was -8.11% (inactive); in test [8] it was -3.17% (inactive); in test [14], 1.3% (inactive). Besides, the values for the growth inhibition in test [9] and in test [10] were -14.2% (inactive) and -19.3% (inactive), respectively. Also, the viability increase in test [11] was -4.05% (inactive). Further, the RAM network inhibition in [15] was 2.41% (inactive).
For the compound `COc1ccc(NC(=O)C2CCCN(S(=O)(=O)c3cccc4cccnc34)C2)cc1OC` (stereo not given), the viability is 82% in test [1]; 82% (inactive) in test [3]; 75.4% (inactive) in test [4]; 67.5% (inactive) in test [5]; 74.2% in test [6] (setting [16]); 67.5% in test [6] (setting [17]). In addition, the viability in test [12] was 80.3% (inactive); in [13], 78.6% (inactive). In addition, the Her2 level in test [2] was 106% (inactive). Further, the differential viability (reversal) in [6] (H69AR cells + 2 uM doxorubicin) is -6.73% (inactive). For the same compound, the inhibition in test [7] was -4.13% (inactive); in [8], 1.67% (inactive); in [14], 2.09% (inactive). The growth inhibition in [9] is -1.21% (inactive); in test [10], 0.31% (inactive). The viability increase in test [11] is -2.32% (inactive). Moreover, the RAM network inhibition in test [15] is 2.55% (inactive).
On to `c1ccc(C2(Cn3ccc4ccccc43)OCCO2)cc1`, for which the viability was 89% in [1]; 89% (inactive) in test [3]; 93.7% (inactive) in test [4]; 94.9% (inactive) in test [5]; 87.1% in [6] (setting [16]); 94.9% in test [6] (setting [17]). Besides, the viability is 81.6% (inactive) in test [12] and 81.8% (inactive) in test [13]. Besides, the Her2 level in test [2] is 104% (inactive). In test [6] (H69AR cells + 2 uM doxorubicin), the differential viability (reversal) is 7.87% (inactive). The figures for the inhibition in test [7], in test [8] and in test [14] were -0.78% (inactive), 3.44% (inactive) and 1.63% (inactive), respectively. Besides, the figures for the growth inhibition in test [9] and in test [10] were -4.05% (inactive) and -10.5% (inactive), respectively. The viability increase in [11] is -3.2% (inactive). Moreover, the RAM network inhibition in test [15] was 6.65% (inactive).
With `Cc1cccc(-n2ncc3c(NCCCO)ncnc32)c1`, the viability was 95.5% in test [1]; 95.5% (inactive) in test [3]; 86.4% (inactive) in [4]; 88.3% (inactive) in test [5]; 80.7% in [6] (setting [16]); 88.3% in test [6] (setting [17]). Moreover, the viability in test [12] was 112% (inactive); in test [13], 104% (inactive). Also, in test [2], the Her2 level is 118% (inactive). The differential viability (reversal) in test [6] (H69AR cells + 2 uM doxorubicin) was 7.59% (inactive). In addition, the inhibition was 2.4% (inactive) in test [7], -2.5% (inactive) in test [8] and 0.64% (inactive) in [14]. For the same compound, the growth inhibition in test [9] was -12.1% (inactive); in test [10], -8.93% (inactive). Also, the viability increase in [11] was 0.27% (inactive). Further, the RAM network inhibition in test [15] was -0.67% (inactive).
For `CC1(C)NC(=O)N(CC(O)COc2cccc(F)c2)C1=O` (stereo not given), the viability is 97% in test [1]; 97% (inactive) in test [3]; 110% (inactive) in test [4]; 101% (inactive) in test [5]; 99.8% in test [6] (setting [16]); 101% in test [6] (setting [17]). The viability was 99.9% (inactive) in [12] and 97.9% (inactive) in test [13]. The Her2 level in test [2] was 112% (inactive). Besides, the differential viability (reversal) in [6] (H69AR cells + 2 uM doxorubicin) is 1.67% (inactive). In addition, the inhibition in test [7] is 3.73% (inactive); in [8], -1% (inactive); in [14], 1.2% (inactive). For the same compound, the results for the growth inhibition in test [9] and in test [10] were -3.19% (inactive) and -1.89% (inactive), respectively. In addition, the viability increase in test [11] was -0.02% (inactive). In addition, in test [15], the RAM network inhibition was 1.81% (inactive).
